Bioassay records: PubChem BioAssay, National Center for Advancing Translational Sciences (NCATS)
The full list was thinned out, with hits kept by preference.
Shiga toxin inh = A qHTS for Small Molecule Inhibitors of Shiga Toxin | Vero cells, Shiga toxin protein synthesis inhibition reporter | inhibition, % at 38.7 µM | 9.2% of 290,000 active; in the data active = inhibition mostly above about 28%, no sharp cut-off; inactive = mostly below about 43%; also: 0% is about no effect
AMA1-RON2 inh = qHTS for Inhibitors of AMA1-RON; Towards Development of Antimalarial Drug Lead: Primary Screen; 0.2% of 360,000 active; Potency, µM (titrated, usually from 58.2 µM), for inactives: top-dose activity change, negative = inhibition, hits mostly inhibitors; AlphaScreen AMA1-biotinylated RON2 peptide binding; active = well fitted inhibition curve with a large enough effect; inconclusive = small, poorly fitted or top-dose-only effect; inactive = no such curve, though single readings can be large or run the other way;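 also: potency is read from the fitted curve at half-maximal effect; 0% = vehicle wells and -100% = peptide control; nearly all actives have a fitted effect of over 45% in size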
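AMA1 (3D7) with his tag at 25 nM final met compounds first, then biotinylated RON2 peptide at 25 nM; detection used donor plus acceptor beads, 10 µg/mL apiece, read by AlphaScreen after 30 min at room temperature.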
Marburg entry inh = qHTS for inhibitors of binding or entry into cells for Marburg Virus | Marburg virus pseudotyped entry inhibition, cell reporter | Potency, µM (top dose mostly 37.8 µM), for inactives: at the highest dose activity change, negative = inhibition, hits mostly inhibitors | 1.8% of 300,000 active | AID 540276, 2011; calls by dose curve; tested in HEK293 cells; also: potency is read from the fitted curve at half-maximal effect; % is scaled to controls: 0 for no effect and ±100 for the full control effect
CHX counter = Cycloheximide Counterscreen for Small Molecule Inhibitors of Shiga Toxin. AID 2314, 2010. max response, %. 12% of 300,000 active. cell reporter, cycloheximide protein synthesis inhibition counterscreen; in the data active = max response mostly above about 13%, no sharp cut-off; inactive = mostly below about 14%; also: read at 38.3 µM for the half of the compounds with a filed dose; 0% is about no effect
LASV entry inh = qHTS for Inhibitors of binding or entry into cells for Lassa Virus; AID 540256, 2011; 1.2% of 300,000 active; Potency, µM (series often up to 37.9 µM), for the others: at the highest dose activity change, negative = inhibition, hits mostly inhibitors; Lassa virus pseudotype entry inhibition, cell reporter; calls by dose curve; tested in HEK293 cells; also: potency is read from the fitted curve at half-maximal effect; % is scaled to controls: 0 for no effect and ±100 for the full control effect; nearly all actives have a fitted effect of over 50% in size
The depositor's hits bear a star; ? = inconclusive; nt = no result given; + = active, no number; ! = not active in a repeat; [ ] = remark or other dose.

SMILES | Shiga toxin inh | AMA1-RON2 inh | Marburg entry inh | CHX counter | LASV entry inh
Cc1cc(NCc2ccccn2)n2nc(C)c(-c3ccc(Cl)cc3)c2n1 | -12.6 | 87.5% | 10µM* | 5.2 | ?
O=C(NCCC1CCCC1)c1cccs1 | 45.0* | 0.7% | nt | 40.2* | nt
CCOC(=O)C(Cc1ccc(O)cc1)Nc1nc2ccccc2o1 (stereo not given) | nt | -20.8% | 14.8% | nt | ?
O=C(Cn1nc(Cc2ccncc2)c2ccccc2c1=O)Nc1cccnc1Cl | -4.2 | -4.1% | nt | -0.7 | nt
COc1cc(-c2c(-c3ccc4c(c3)OCO4)noc2-c2ccsc2)ccc1F | 17.6 | -4.3% | nt | 14.6* | nt
Cc1ccc(CN2CCc3c(OCc4ccc(F)cc4)cccc3C2=O)cc1 | 8.9 | -8.6% | ? | -0.6 | 7.08µM*
O=c1c2c3c(sc2nc2n1CCC2)CCCC3 | 27.4 | 9.2% | 2.1% | 17.3 | nt
CCCC(=O)NC1CCCc2c1cnn2-c1ccc(C)c(C)c1 (stereo not given) | 27.4 | 0.7% | nt | 20.3* | nt
O=C(/C=C/c1ccc2c(c1)OCCO2)c1ccccc1 | 74.2* | -6.7% | nt | 42.2* | nt
CC(=O)c1ccc(NC(=O)CSc2nnc3ccc(-c4ccccn4)nn23)cc1 | nt | -3.3% | 3.3% | nt | 23.2%
Nc1nc2ccccc2n1C(=O)c1ccc(F)cc1 | 48.6 | 105.6% | ? | 16.3* | 7.08µM*
CCOC(=O)C(C)n1cnc2c(cnn2-c2ccc(Cl)cc2)c1=O (stereo not given) | -24.6 | -21.5% | 5.8% | 10.6 | -23.9%
O=[N+]([O-])c1ccc2nc(-c3ccccc3)oc2c1 | 71.2* | 10.8% | nt | 26.0* | nt
CN(C(=O)c1ccc(NC(=O)c2ccco2)cc1)c1ccccc1 | 76.9* | -13.2% | nt | 34.8* | nt
OC(COc1ccc2cc(Br)ccc2c1)CN1CCCC1 (stereo not given) | 77.0* | -10.4% | 8.2µM* | 46.0* | -0.2%
CC(=O)c1cccc(N=Nc2c(C)[nH]c3ccccc23)c1 | 93.3* | -0.4% | -15.0% | 49.6* | 17.2%
CSCC[C@H](N)C(=O)N1CCC(C(=O)N[C@H](C)C(=O)Nc2ccc(C(C)C)cc2)CC1 | -4.7 | 16.3% | ? | -1.9 | 17.2%[46.1 µM]
S=C(Nc1ccc(Cl)c(Cl)c1)N1CCOCC1 | 5.4 | 16.0%[2.32 µM] | -2.1% | 5.5 | -10.3%
CCOC(=O)c1cc2c(OC)c(OC)ccc2c2[nH]cc(C#N)c(=O)c12 | nt | 0.8% | nt | nt | nt
O=[N+]([O-])c1cccc(S(=O)(=O)NCCCN2CCOCC2)c1 | 5.4 | -1.1% | ? | 3.1 | 2.7%
CCc1ccc(-c2cc(C)no2)cc1S(=O)(=O)Nc1ccc(Cl)cc1 | nt | nt | nt | nt | -17.5%[46.1 µM]
Cc1ccc([C@H]2/C(=C(\O)c3cnn(-c4ccccc4)c3C)C(=O)C(=O)N2CCN2CCOCC2)o1 | nt | nt | 9.9% | nt | nt
Nc1ccc2c(c1)Cc1ccccc1-2 | 64.3* | ? | -4.6% | 34.4* | ?
Cc1cc(C(=O)Cn2nnc3ccccc3c2=O)c(C)n1Cc1cccs1 | 52.2 | -14.3% | ? | 36.5* | ?
COCCNC(=O)c1cccc(OC2CCN(Cc3ccc(C(C)C)cc3)CC2)c1 | nt | -10.2% | ? | -0.9 | -10.5%[46.1 µM]
SMILES | Shiga toxin inh | AMA1-RON2 inh | Marburg entry inh | CHX counter | LASV entry inh
CCOC(=O)CCc1c(C)c2ccc(OCC(=O)OC(C)C)cc2oc1=O | + | -3.7% | 4.9% | 33.8* | 11.2%
CC(C)OC(=O)c1cc2c(ccn2C)n1CC(=O)N(Cc1ccccc1)c1ccccc1 | 45.4 | ? | 2.51µM* | -1.7 | 3.16µM*
COc1ccc(CNC(=O)CS(=O)(=O)c2cccc3nsnc23)cc1 | nt | nt | nt | nt | 4.5%[46.1 µM]
O=C(Nc1cccc(S(=O)(=O)C(F)F)c1)c1ccc(Cl)c(S(=O)(=O)N2CCOCC2)c1 | -9.3 | -18.1% | 10µM*! | 10.2 | ?
CC(C)(CO)CNC(=O)CCc1nnc(CCCc2ccccc2)o1 | 35.6 | 7.6% | nt | 21.6* | nt
O=C(c1nc2ccccc2[nH]1)c1ccccc1[N+](=O)[O-] | 72.8* | -8.2% | ? | 32.1* | 24.0%[46.1 µM]
CCOC(=O)c1ccc(N2Cc3ccccc3C2=N)cc1 | 125.6* | 9.2% | -0.2% | 33.7* | 27.0%
c1ccc(-c2onc(-c3ccco3)c2-c2ccc3[nH]ccc3c2)cc1 | 42.1* | -16.0% | nt | 34.5* | nt
COc1ccc(C)cc1S(=O)(=O)N(CC(=O)NCc1ccc(Cl)cc1)Cc1ccccc1 | -15.4 | 1.8% | 23.1µM* | -2.8 | -25.3%[14.3 µM]
COc1ccc(CCNC(=O)CCc2c(C)nc3cc(-c4ccccc4OC)nn3c2C)c(OC)c1 | nt | nt | -9.9%[46.1 µM] | nt | -22.5%[46.1 µM]
COC(=O)Nc1ccc(S(=O)(=O)NC2CCCCC2)cc1 | 12.9 | -2.1% | ? | -4.1 | -2.3%[46.1 µM]
O=C(NC1CCCCC1)Oc1cc2oc(=O)sc2cc1Cl | 33.9 | -8.7% | -1.3%[46.1 µM] | 16.2* | 1.9%[46.1 µM]
